From PubChem BioAssay (Tox21) come the findings set out here.

The structures appear in SMILES notation. Inconclusive results are not listed. Unmarked numbers belong to inactive results. Calls of active or inactive are those of the source. Calls follow the shape of the dose curve; as a rule, active = well fitted curve in the direction sought with a large enough effect in the repeat runs; inconclusive = weak or mixed curves; inactive = no such curve, though single readings can be large; an effect the other way counts as inactive or inconclusive.

The target in test [1] is Nuclear receptor subfamily 1 group I member 2 (Homo sapiens) (UniProt O75469). As to the kind of experiment: Human pregnane X receptor (PXR) small molecule agonists, qHTS assay (AID 1346982). Also: nearly all actives have a fitted effect of over 35% in size. Also: potency is read from the fitted curve at half-maximal effect. In outline: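 Agonist mode: luminescence from ONE-Glo after 24 h compound exposure at 37C in HepG2 cells carrying hPXR-responsive CYP3A4 luciferase, plated in charcoal-stripped serum medium 5 h beforehand.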

The target in test [2] is Cytochrome P450 2D6 (Homo sapiens) (UniProt P10635). Nature of the test: Cytochrome P450 Family 2 Subfamily D Member 6 (CYP2D6) small molecule antagonists: luciferase reporter qHTS assay (AID 1671196). Also: nearly all actives have a fitted effect of over 50% in size. Also: potency is read from the fitted curve at half-maximal effect. In outline:
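CYP2D6 activity was followed as luminescence from its luciferin product after a 1 h NADPH-driven reaction at room temperature. Enzyme-substrate mix and compound were pre-incubated for 10 min, and the signal was read 20 min after adding detection reagent.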

Test [3] deals with Cytochrome P450 2C9 (Homo sapiens) (UniProt P11712). As to the kind of experiment: Cytochrome P450 Family 2 Subfamily C Member 9 (CYP2C9) small molecule antagonists: luciferase reporter qHTS assay (AID 1671198). Also: nearly all actives have a fitted effect of over 50% in size. Also: potency is read from the fitted curve at half-maximal effect. An outline of the steps: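 Enzyme-substrate mix preincubated with compound 10 min at room temperature; reaction started with NADPH regeneration solution, 1 h 37C. Luminescent luciferin product read after 20 min detection reagent.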

For test [4], the target named is Cytochrome P450 1A2 (Homo sapiens) (UniProt P05177). As to the kind of experiment: Cytochrome P450 Family 1 Subfamily A Member 2 (CYP1A2) small molecule antagonists: luciferase reporter qHTS assay (AID 1671199). Also: nearly all actives have a fitted effect of over 50% in size. Also: potency is read from the fitted curve at half-maximal effect. In outline: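 Luminescence from luciferin formed by CYP1A2 from a proluciferin substrate, read 20 min after detection reagent. Compound was pre-incubated 10 min with enzyme-substrate, and reaction started with NADPH regeneration solution for 1 h at room temperature; furafylline control.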

Test [5] concerns the target Voltage-gated inwardly rectifying potassium channel KCNH2 (Homo sapiens) (UniProt Q12809). Nature of the test: Human Ether-a-go-go-Related Gene (hERG) channel small molecule antagonists: fluorescence cell-based qHTS assay (AID 1671200).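 Also: hERG-expressing U2OS cells given a thallium stimulus after FluxOR II dye loading; series mostly up to about 77 µM; nearly all actives have a fitted effect of over 50% in size.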 An outline of the steps: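 Fluorescence at 540 nm emission (480 nm excitation) was recorded kinetically for 2 min at 1-second intervals once the thallium-containing stimulus reached cells previously loaded with FluxOR II dye.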

In test [6] the target is Cytochrome P450 3A4 (Homo sapiens) (UniProt P08684). Nature of the test: Cytochrome P450 Family 3 Subfamily A Member 4 (CYP3A4) small molecule antagonists: luciferase reporter qHTS assay (AID 1671201). Also: nearly all actives have a fitted effect of over 50% in size. Also: potency is read from the fitted curve at half-maximal effect. In outline:
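qHTS, 1536-well. CYP3A4 + proluciferin substrate, cpd 10 min RT → NADPH regen 1 h RT → detection reagent 20 min → luminescence (RLU). Ketoconazole positive control.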

The target of test [7] is Cytochrome P450 2C19 (Homo sapiens) (UniProt P33261). As to the kind of experiment: Cytochrome P450 Family 2 Subfamily C Member 19 (CYP2C19) small molecule antagonists: luciferase reporter qHTS assay (AID 1671197). Also: nearly all actives have a fitted effect of over 65% in size. Also: potency is read from the fitted curve at half-maximal effect. An outline of the steps:
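Compounds were tested on CYP2C19 activity via proluciferin conversion to luciferin. The 37C, 1 h reaction followed NADPH addition; detection reagent stopped it.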

Sequence of Cytochrome P450 1A2 (Homo sapiens) (P05177 whole entry, looked up): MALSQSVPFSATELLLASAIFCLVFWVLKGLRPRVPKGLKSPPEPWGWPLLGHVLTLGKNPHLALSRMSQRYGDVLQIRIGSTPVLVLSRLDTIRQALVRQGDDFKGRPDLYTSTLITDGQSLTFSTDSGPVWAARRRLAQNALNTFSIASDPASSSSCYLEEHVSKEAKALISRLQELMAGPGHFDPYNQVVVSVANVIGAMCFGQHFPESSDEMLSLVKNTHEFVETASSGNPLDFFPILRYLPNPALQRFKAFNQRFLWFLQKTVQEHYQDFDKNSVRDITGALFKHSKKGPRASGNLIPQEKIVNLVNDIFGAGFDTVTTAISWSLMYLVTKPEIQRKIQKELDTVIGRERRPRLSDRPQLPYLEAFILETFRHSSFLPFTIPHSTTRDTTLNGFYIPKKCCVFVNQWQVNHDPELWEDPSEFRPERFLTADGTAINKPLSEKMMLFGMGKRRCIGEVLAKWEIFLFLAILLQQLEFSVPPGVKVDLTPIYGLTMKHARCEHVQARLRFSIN
Sequence of Cytochrome P450 2C19 (Homo sapiens) (P33261 whole entry, looked up): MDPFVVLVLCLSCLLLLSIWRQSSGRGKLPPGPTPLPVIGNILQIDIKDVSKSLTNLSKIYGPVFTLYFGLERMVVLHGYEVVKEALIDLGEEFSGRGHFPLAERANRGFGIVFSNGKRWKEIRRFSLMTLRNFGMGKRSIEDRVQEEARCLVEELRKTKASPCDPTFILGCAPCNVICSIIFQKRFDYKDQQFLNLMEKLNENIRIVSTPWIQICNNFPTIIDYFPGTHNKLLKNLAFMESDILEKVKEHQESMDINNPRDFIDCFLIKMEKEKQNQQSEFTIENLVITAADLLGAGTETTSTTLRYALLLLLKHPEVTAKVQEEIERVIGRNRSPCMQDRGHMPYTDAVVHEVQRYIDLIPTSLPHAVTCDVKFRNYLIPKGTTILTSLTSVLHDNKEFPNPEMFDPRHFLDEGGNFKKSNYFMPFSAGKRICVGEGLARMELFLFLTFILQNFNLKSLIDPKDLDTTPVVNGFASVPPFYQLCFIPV
Sequence of Voltage-gated inwardly rectifying potassium channel KCNH2 (Homo sapiens) (Q12809 whole entry, looked up): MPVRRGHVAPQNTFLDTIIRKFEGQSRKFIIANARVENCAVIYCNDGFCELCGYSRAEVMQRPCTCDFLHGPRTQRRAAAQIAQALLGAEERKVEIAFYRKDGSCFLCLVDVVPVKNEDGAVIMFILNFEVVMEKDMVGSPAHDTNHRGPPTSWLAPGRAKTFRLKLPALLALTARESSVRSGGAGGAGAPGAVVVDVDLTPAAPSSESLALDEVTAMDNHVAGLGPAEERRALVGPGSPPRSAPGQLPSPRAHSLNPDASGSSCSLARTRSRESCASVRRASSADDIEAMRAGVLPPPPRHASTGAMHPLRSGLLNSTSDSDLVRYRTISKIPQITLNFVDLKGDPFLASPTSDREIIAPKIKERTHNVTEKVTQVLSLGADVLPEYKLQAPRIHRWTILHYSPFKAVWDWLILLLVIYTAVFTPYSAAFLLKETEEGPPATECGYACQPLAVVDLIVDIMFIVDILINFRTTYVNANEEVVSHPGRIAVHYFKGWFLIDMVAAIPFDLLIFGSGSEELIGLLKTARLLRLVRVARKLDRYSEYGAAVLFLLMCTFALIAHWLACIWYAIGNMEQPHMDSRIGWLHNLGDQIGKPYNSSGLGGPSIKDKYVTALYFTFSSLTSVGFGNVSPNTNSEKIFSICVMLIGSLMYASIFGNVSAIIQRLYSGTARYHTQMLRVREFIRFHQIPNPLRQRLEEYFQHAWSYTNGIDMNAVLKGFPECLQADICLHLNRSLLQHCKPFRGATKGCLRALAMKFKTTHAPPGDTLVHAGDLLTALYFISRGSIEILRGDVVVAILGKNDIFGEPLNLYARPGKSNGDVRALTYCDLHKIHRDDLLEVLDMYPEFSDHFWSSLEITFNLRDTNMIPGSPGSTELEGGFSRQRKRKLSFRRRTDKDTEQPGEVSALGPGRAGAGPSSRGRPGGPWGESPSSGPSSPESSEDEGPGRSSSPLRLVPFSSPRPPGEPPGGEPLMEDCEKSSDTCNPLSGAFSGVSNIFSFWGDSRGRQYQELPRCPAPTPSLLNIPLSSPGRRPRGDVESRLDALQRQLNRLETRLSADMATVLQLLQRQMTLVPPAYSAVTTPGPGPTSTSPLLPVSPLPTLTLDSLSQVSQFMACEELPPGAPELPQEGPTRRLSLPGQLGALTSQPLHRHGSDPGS
Sequence of Cytochrome P450 2D6 (Homo sapiens) (P10635 whole entry, looked up): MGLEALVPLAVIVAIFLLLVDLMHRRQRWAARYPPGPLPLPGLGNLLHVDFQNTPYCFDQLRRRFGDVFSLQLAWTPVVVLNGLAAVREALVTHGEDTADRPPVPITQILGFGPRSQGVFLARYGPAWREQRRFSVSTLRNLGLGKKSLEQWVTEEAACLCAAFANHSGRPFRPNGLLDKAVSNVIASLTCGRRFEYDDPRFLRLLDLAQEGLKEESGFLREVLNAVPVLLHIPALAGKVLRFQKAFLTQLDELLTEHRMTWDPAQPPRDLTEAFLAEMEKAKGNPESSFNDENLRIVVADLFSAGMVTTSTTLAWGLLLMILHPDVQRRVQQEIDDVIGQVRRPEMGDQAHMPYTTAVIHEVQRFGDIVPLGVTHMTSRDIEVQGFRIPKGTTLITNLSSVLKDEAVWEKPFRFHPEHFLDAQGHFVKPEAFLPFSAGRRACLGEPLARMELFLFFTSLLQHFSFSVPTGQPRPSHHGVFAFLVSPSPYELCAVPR
Sequence of Nuclear receptor subfamily 1 group I member 2 (Homo sapiens) (O75469 whole entry, looked up): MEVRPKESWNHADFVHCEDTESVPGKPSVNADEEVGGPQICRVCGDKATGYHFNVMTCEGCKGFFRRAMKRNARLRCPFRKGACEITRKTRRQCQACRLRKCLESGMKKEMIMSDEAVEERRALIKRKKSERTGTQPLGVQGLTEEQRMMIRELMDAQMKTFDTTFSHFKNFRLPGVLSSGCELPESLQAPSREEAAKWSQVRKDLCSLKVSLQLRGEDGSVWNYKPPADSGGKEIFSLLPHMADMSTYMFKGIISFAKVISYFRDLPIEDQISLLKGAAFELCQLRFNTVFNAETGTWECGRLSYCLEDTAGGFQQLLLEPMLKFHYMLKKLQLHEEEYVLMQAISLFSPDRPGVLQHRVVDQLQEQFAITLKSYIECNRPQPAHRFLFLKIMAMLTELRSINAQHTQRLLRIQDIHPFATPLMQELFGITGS
Sequence of Cytochrome P450 3A4 (Homo sapiens) (P08684 whole entry, looked up): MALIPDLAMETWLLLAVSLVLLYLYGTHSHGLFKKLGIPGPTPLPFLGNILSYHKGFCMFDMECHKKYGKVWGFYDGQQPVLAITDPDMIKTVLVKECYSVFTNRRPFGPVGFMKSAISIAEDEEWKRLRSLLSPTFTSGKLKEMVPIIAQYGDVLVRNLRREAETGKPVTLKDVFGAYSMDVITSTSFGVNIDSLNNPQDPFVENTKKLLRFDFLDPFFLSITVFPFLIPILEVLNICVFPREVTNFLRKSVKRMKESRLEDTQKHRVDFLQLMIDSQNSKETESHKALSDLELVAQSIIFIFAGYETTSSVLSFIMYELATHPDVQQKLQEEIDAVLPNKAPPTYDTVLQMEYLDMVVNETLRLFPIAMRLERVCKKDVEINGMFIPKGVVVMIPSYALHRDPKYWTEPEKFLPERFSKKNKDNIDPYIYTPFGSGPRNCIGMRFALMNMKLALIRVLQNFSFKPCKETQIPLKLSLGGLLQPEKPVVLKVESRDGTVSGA
Sequence of Cytochrome P450 2C9 (Homo sapiens) (P11712 whole entry, looked up): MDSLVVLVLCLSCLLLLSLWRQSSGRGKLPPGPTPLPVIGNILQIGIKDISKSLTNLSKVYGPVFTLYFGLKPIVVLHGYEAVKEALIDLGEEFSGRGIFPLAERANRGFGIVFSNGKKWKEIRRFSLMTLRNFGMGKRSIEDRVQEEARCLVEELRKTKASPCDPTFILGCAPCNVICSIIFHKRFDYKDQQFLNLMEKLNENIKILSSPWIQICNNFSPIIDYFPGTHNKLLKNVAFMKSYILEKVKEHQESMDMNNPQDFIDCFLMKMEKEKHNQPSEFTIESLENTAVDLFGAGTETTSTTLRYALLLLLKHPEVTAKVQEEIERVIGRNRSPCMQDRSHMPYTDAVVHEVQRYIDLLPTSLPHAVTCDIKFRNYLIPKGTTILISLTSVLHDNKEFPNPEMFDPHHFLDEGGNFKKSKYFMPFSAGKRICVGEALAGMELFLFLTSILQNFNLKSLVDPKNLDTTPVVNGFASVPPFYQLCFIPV

Take `C[N+](C)(C)CC(O)CCl` (stereo not drawn): the Potency entry in test [1], in test [2], in test [3], in test [4], in test [5] and in test [6] was “inactive” in each case.
`Nc1cc(Cl)cc(S(=O)(=O)O)c1O`: the Potency entry in test [1], in test [2], in test [4], in test [5] and in test [6] was “inactive” in each case. In test [3], the Potency was 20.6 µM (active).
Turning to `Cc1cccc(C(=O)O)c1[N+](=O)[O-]`, the Potency entry in test [1], in test [7] and in test [5] was “inactive” throughout. The Potency is 31.8 µM (active) in test [2] and 63.4 µM (active) in test [4].
As to `CC(C)CCCCCCOC(=O)C1CCCCC1C(=O)OCCCCCCC(C)C` (stereo not drawn), the Potency entry in test [1], in test [2], in test [7], in test [4] and in test [5] was “inactive” each time.
With `CCOC(=O)CCCCCCCCC(=O)OCC`, the Potency entry in test [1], in test [2], in test [5] and in test [6] was “inactive” each time. In addition, the figures for the Potency in test [3] and in test [4] were 31.7 µM (active) and 44.8 µM (active), respectively.
For the compound `CCCOC(=O)CCCCC(=O)OCCC`, the Potency result in test [1], in test [2], in test [5] and in test [6] was “inactive” throughout. Further, the figures for the Potency in test [3] and in test [4] were 20 µM (active) and 22.4 µM (active), respectively.
For `FC(F)(F)c1ccc(Cl)cc1Cl`, the Potency result in test [1], in test [2], in test [3], in test [4], in test [5] and in test [6] was “inactive” each time.
For `CC(C)C(=O)c1ccccc1`, the Potency entry in test [1], in test [2], in test [7], in test [3] and in test [6] was “inactive” throughout.
For `CC1=CC[C@H](CC=O)C1(C)C`, the Potency in test [1] is 48.6 µM (active); in test [4] it was 31.7 µM (active); in test [6], 63.3 µM (active). Further, the Potency result in test [2], in test [7] and in test [5] was “inactive” each time.
As for `CCCCC[Si](OCC)(OCC)OCC`, the Potency result in test [1] and in test [2] was “inactive” in each case. Further, the Potency in test [7] is 25.2 µM (active); in test [3], 31.7 µM (active); in test [6] it was 12.6 µM (active).
Consider `Nc1ccc(C(=O)OCC(O)CO)cc1` (stereo not drawn), for which the Potency entry in test [1] and in test [2] was “inactive” in each case. For the same compound, the Potency in test [7] is 17.4 µM (active); in test [4], 15.5 µM (active).
On to `CO/N=C(/C(=O)N[C@@H]1C(=O)N2C(C(=O)O)=C(Cn3nnc(C)n3)CS[C@H]12)c1csc(N)n1`, for which the Potency result in test [1], in test [2], in test [3], in test [4], in test [5] and in test [6] was “inactive” each time.
Consider `CC(C)SCc1ccco1`, for which the Potency entry in test [1], in test [2], in test [3], in test [4], in test [5] and in test [6] was “inactive” each time.
Turning to `CCCCC(CC)COC(=O)c1ccccc1` (stereo not drawn), the Potency result in test [1], in test [2], in test [7], in test [5] and in test [6] was “inactive” throughout. Also, in test [4], the Potency was 28.3 µM (active).
As to `CC(C)CCC(=O)CCC(C)C`, the Potency entry in test [1], in test [2], in test [3], in test [5] and in test [6] was “inactive” each time. Also, in test [4], the Potency was 39.9 µM (active).
On to `CNC(=O)NC`, for which the Potency entry in test [1], in test [2], in test [3], in test [4], in test [5] and in test [6] was “inactive” each time.
In the case of `O=C(O)c1ccccc1C(=O)Nc1ccc(S(=O)(=O)Nc2nccs2)cc1`, the Potency result in test [1], in test [2], in test [3], in test [4], in test [5] and in test [6] was “inactive” in each case.
For `CCN(CCO)c1cccc(C)c1`, the Potency result in test [1], in test [2] and in test [5] was “inactive” throughout. The Potency in test [7] is 35.6 µM (active); in test [4] it was 28.3 µM (active).
For `CCCCCCCC/C=C\CCCCCCCC(=O)OC[C@@H](O)[C@H]1OC[C@H](O)[C@H]1O`, the Potency entry in test [1], in test [2], in test [4], in test [5] and in test [6] was “inactive” in each case. Moreover, the Potency in test [3] is 31.7 µM (active).
Regarding `CC(=O)OC(C)c1ccccc1` (stereo not drawn), the Potency result in test [1], in test [2], in test [3], in test [4], in test [5] and in test [6] was “inactive” throughout.
Take `CC(C)CCCC(C)CC=O` (stereo not drawn): the Potency result in test [1], in test [2], in test [4] and in test [6] was “inactive” in each case. For the same compound, the Potency in test [7] is 79.6 µM (active).
Take `Cc1ccccc1C`: the Potency entry in test [1], in test [2], in test [3] and in test [6] was “inactive” throughout. Besides, the Potency in test [7] is 81.7 µM (active).
